The source of these data is PubChem BioAssay (NCI).

The structures appear in SMILES notation. “And” between values parts separate entries of the source, which are not always exact repeats. Equal entries are not always repeated. This is part of a sample that, as a whole, favours compounds with a hit. Of some 83,000 tested, about 20% had one in any assay.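 In brief: 96-well plates, 48 h treatment, single concentration, percent growth endpoint.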 The source made the active and inactive calls. The calls were made as follows: active = growth percent below 10; inactive = the rest.

Test systems include MOLT-4 leukemia; SR leukemia; RPMI-8226 leukemia; OVCAR-8 ovarian; OVCAR-5 ovarian; OVCAR-4 ovarian; SK-OV-3 ovarian; IGROV1 ovarian; OVCAR-3 ovarian; HS 578T breast; T-47D breast; BT-549 breast; MDA-MB-435 melanoma; SW-620 colon; MCF7 breast; HCT-116 colon; HCC-2998 colon; KM12 colon; NCI/ADR-RES ovarian.
Assay in all cases: NCI-60 one-dose screen, 48 h (100 = growth as untreated, 0 = no growth, -100 = all killed)
Holding throughout (details): 10 µM unless noted

As for `Nc1ccc(P(=O)(O)O)cc1`, the growth is 110% (inactive) and 112% (inactive) in the test with MOLT-4 leukemia; 108% (inactive) and 115% (inactive) in the test with SR leukemia; 97.8% (inactive) and 104% (inactive) in the test with RPMI-8226 leukemia; 101% (inactive) and 98.4% (inactive) with OVCAR-8 ovarian; 97.6% (inactive) and 99.8% (inactive) in the test with OVCAR-5 ovarian; 90.7% (inactive) with OVCAR-4 ovarian. The growth was 104% (inactive) and 108% (inactive) with SK-OV-3 ovarian; 97.9% (inactive) and 111% (inactive) with IGROV1 ovarian; 107% (inactive) and 110% (inactive) with OVCAR-3 ovarian; 110% (inactive) with HS 578T breast; 101% (inactive) in the test on T-47D breast; 115% (inactive) and 98.3% (inactive) with BT-549 breast. For the same compound, the growth in the test on MDA-MB-435 melanoma is 107% (inactive) and 105% (inactive); with SW-620 colon, 103% (inactive) and 106% (inactive); in the test with MCF7 breast it was 103% (inactive) and 89.1% (inactive); with HCT-116 colon, 112% (inactive) and 103% (inactive); with HCC-2998 colon, 100% (inactive) and 96% (inactive); in the test on KM12 colon it was 109% (inactive) and 99.6% (inactive).
Take `Cc1nnc([S-])o1.[Au+].c1ccc([PH+](c2ccccc2)c2ccccc2)cc1`: the growth is 38.6% (inactive) in the test on MOLT-4 leukemia; 20.8% (inactive) in the test with SR leukemia; 17.2% (inactive) in the test with RPMI-8226 leukemia; 44.8% (inactive) in the test with OVCAR-8 ovarian; 110% (inactive) in the test with OVCAR-5 ovarian; 60.4% (inactive) with OVCAR-4 ovarian. In addition, the growth is 111% (inactive) with SK-OV-3 ovarian; 20.9% (inactive) with IGROV1 ovarian; -61.4% (active) in the test with OVCAR-3 ovarian; 30.4% (inactive) with HS 578T breast; 99.6% (inactive) in the test on NCI/ADR-RES ovarian; 29.6% (inactive) with T-47D breast. Further, the growth in the test on MDA-MB-435 melanoma was 43.9% (inactive); in the test on MCF7 breast, 10.3% (inactive); in the test with HCT-116 colon, 21.6% (inactive); with HCC-2998 colon, 80.2% (inactive); in the test on KM12 colon, 74.2% (inactive).
In the case of `O=C1NC(=O)C(=Cc2ccccc2)C(=O)N1`, the growth in the test with MOLT-4 leukemia is 81.5% (inactive) and 109% (inactive); with SR leukemia, 89.7% (inactive) and 107% (inactive); with RPMI-8226 leukemia, 112% (inactive) and 110% (inactive); in the test with OVCAR-8 ovarian, 104% (inactive); in the test with OVCAR-5 ovarian it was 108% (inactive); in the test on OVCAR-4 ovarian, 109% (inactive) and 112% (inactive). In addition, the growth with SK-OV-3 ovarian was 106% (inactive) and 107% (inactive); in the test with IGROV1 ovarian, 92.5% (inactive) and 104% (inactive); in the test with OVCAR-3 ovarian, 102% (inactive) and 111% (inactive); with HS 578T breast it was 119% (inactive) and 103% (inactive); in the test with NCI/ADR-RES ovarian it was 100% (inactive) and 103% (inactive); in the test with T-47D breast it was 94.8% (inactive) and 105% (inactive). Moreover, the growth in the test with MDA-MB-435 melanoma was 113% (inactive) and 104% (inactive); in the test on MCF7 breast it was 145% (inactive) and 102% (inactive); in the test with HCT-116 colon, 94% (inactive) and 102% (inactive); in the test on HCC-2998 colon it was 99.6% (inactive) and 117% (inactive); in the test on KM12 colon it was 114% (inactive) and 108% (inactive).
`C[Se]/C=C1/C(=O)N(c2c(Cl)cccc2Cl)c2ccccc21`: the growth in the test on MOLT-4 leukemia is 10.2% (inactive); in the test on SR leukemia, 2.07% (active); with RPMI-8226 leukemia, 2.93% (active); in the test on OVCAR-8 ovarian, -15.2% (active); with OVCAR-5 ovarian, 28.7% (inactive); in the test with OVCAR-4 ovarian, 34.3% (inactive). For the same compound, the growth is 61.5% (inactive) in the test with SK-OV-3 ovarian; 44.7% (inactive) with IGROV1 ovarian; 20.3% (inactive) in the test with OVCAR-3 ovarian; 9.06% (active) in the test on NCI/ADR-RES ovarian; 65.8% (inactive) in the test with T-47D breast; -35.6% (active) in the test with BT-549 breast. In addition, the growth in the test with MDA-MB-435 melanoma was -30.3% (active); with SW-620 colon, 19.3% (inactive); in the test on MCF7 breast, 17.3% (inactive); in the test on HCT-116 colon, 11.4% (inactive); with KM12 colon, 72% (inactive).
Regarding `O=C(O)c1ccc(=O)[nH]c1`, the growth was 119% (inactive) and 99.2% (inactive) in the test with MOLT-4 leukemia; 87.7% (inactive) and 105% (inactive) in the test with SR leukemia; 103% (inactive) and 96.5% (inactive) in the test on RPMI-8226 leukemia; 101% (inactive) and 103% (inactive) with OVCAR-8 ovarian; 90.3% (inactive) and 106% (inactive) in the test on OVCAR-5 ovarian; 111% (inactive) and 106% (inactive) in the test on OVCAR-4 ovarian. In addition, the growth is 98.9% (inactive) and 93% (inactive) with SK-OV-3 ovarian; 109% (inactive) in the test on IGROV1 ovarian; 113% (inactive) and 108% (inactive) with OVCAR-3 ovarian; 88.9% (inactive) and 102% (inactive) in the test with NCI/ADR-RES ovarian; 88.8% (inactive) and 89.6% (inactive) with T-47D breast; 89.7% (inactive) with BT-549 breast. Besides, the growth was 106% (inactive) and 103% (inactive) in the test on MDA-MB-435 melanoma; 105% (inactive) and 107% (inactive) with SW-620 colon; 126% (inactive) and 93.4% (inactive) with MCF7 breast; 103% (inactive) and 93.7% (inactive) in the test on HCT-116 colon; -49% (active) and 101% (inactive) with HCC-2998 colon; 103% (inactive) and 105% (inactive) in the test with KM12 colon.
For the compound `CN(C)c1ccc(N)cc1`, the growth in the test with MOLT-4 leukemia is 100% (inactive) and 63.4% (inactive); in the test on SR leukemia it was 99% (inactive) and 33.6% (inactive); with RPMI-8226 leukemia it was 93.6% (inactive) and 21% (inactive); in the test with OVCAR-8 ovarian, 93.7% (inactive) and 30.2% (inactive); in the test on OVCAR-5 ovarian, 112% (inactive) and 89.5% (inactive); with OVCAR-4 ovarian it was 97.6% (inactive) and 39.6% (inactive). In addition, the growth in the test with SK-OV-3 ovarian is 90% (inactive) and 70.4% (inactive); in the test with IGROV1 ovarian, 94.5% (inactive) and 61.8% (inactive); with OVCAR-3 ovarian, 106% (inactive) and 32.4% (inactive); with NCI/ADR-RES ovarian, 104% (inactive) and 85.3% (inactive); in the test on T-47D breast it was 90.7% (inactive) and 28.5% (inactive); in the test with BT-549 breast, 107% (inactive) and 72% (inactive). For the same compound, the growth in the test with MDA-MB-435 melanoma was 107% (inactive) and 43.4% (inactive); in the test on SW-620 colon, 99.1% (inactive) and 65.6% (inactive); in the test on MCF7 breast, 87.7% (inactive) and 30.5% (inactive); in the test on HCT-116 colon, 117% (inactive) and 14.8% (inactive); with HCC-2998 colon, 106% (inactive); in the test on KM12 colon, 107% (inactive) and 34.7% (inactive).
On to `CC1(C)C=Cc2c(ccc3c2[N+]([O-])=C2C3=C[C@@]34NC(=O)[C@]5(CCCN5C3=O)C[C@@H]4C2(C)C)O1`, for which the growth with MOLT-4 leukemia is 28.7% (inactive); in the test with SR leukemia, 15.4% (inactive); in the test with RPMI-8226 leukemia it was 24.6% (inactive); in the test with OVCAR-8 ovarian, 42.7% (inactive); in the test with OVCAR-5 ovarian it was 56.6% (inactive); with OVCAR-4 ovarian it was 43.5% (inactive). Further, the growth in the test with SK-OV-3 ovarian is 85.5% (inactive); in the test with IGROV1 ovarian it was 55.6% (inactive); in the test on OVCAR-3 ovarian, 25% (inactive); with HS 578T breast it was 90.8% (inactive); in the test on T-47D breast, 53.2% (inactive); in the test on BT-549 breast, 39.8% (inactive). Also, the growth in the test with MDA-MB-435 melanoma was 47.3% (inactive); with SW-620 colon, 12.9% (inactive); with MCF7 breast, 17.9% (inactive); in the test with HCT-116 colon it was 17.4% (inactive); with HCC-2998 colon it was 78.1% (inactive); in the test with KM12 colon it was 47.5% (inactive).
